The term inhibition denotes the relative decrease from the control value, in per cent.

Out of some 330,000 compounds screened, about 520 (0.16%) were called active. The entries come from a sample that favours actives as a whole. Values without a mark were called inactive.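 Rule for the calls: active = inhibition of at least 50% in every replicate; inconclusive = best replicate reaches 50% inhibition but some replicates fall short; inactive = the rest.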

The test deals with Histone acetyltransferase RTT109 (Candida albicans (strain SC5314 / ATCC MYA-2876)) (UniProt Q5AAJ8). Description: Rtt109-Vps75 histone acetyltransferase blockade – biochemical, ThioGlo CoA-SH fluorescence, plate reader, primary screen (AID 540336). The following applies: purified Rtt109/Vps75, ThioGlo CoA-SH fluorescence, 4 h; at 34.9 µM; active compounds read high.
Chain of Histone acetyltransferase RTT109 (Candida albicans (strain SC5314 / ATCC MYA-2876)) (Q5AAJ8 whole entry, looked up): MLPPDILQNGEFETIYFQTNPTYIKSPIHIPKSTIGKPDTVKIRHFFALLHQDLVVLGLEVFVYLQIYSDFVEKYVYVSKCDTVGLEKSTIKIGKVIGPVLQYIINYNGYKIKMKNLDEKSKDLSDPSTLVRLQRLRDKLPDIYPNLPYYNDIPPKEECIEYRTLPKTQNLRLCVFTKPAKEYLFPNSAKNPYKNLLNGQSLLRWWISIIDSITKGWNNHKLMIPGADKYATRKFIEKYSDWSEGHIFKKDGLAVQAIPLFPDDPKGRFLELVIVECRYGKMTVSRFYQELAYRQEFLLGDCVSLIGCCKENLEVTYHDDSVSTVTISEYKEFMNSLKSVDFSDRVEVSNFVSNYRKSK
For the molecule `CN(CCc1ccccc1)C(=O)c1cccc(NC(=O)Cc2cccc(NC(=O)C3CCCN(C(=O)CCc4ccccc4)C3)c2)c1` (configuration not stated), the inhibition is 10.3%.

Regarding `CCCN(C(=O)COC(=O)CNS(=O)(=O)c1ccc(NC(C)=O)cc1)C1CCS(=O)(=O)C1` (configuration not stated), the inhibition is 2.12%. The result for `CCc1c(Nc2ccccc2Cl)nc(N)[nH]c1=O` reads 4.46%; that for `O=C(CCC(=O)N1CCN(S(=O)(=O)c2ccc(Cl)cc2)CC1)NCc1cccc(C(F)(F)F)c1`, -0.722%. The result for `CCC(C)C1(C2CCCC2)NC(=O)NC1=O` (configuration not stated) reads -0.893%. The result for `CC(C)[C@@H](C(=O)OCC(=O)c1ccc2c(c1)NC(=O)CO2)N1C(=O)c2ccccc2C1=O` reads 2.17%; that for `O=C(c1cccnc1)N(c1cc2sc(=O)oc2c2ccccc12)S(=O)(=O)c1ccccc1`, 101% (active); that for `O=C1CC(c2ccccc2)C(c2ccccc2)=NN1` (configuration not stated), 6.56%.

Take `COc1ccccc1N(CC(=O)Nc1c(C)n(C)n(-c2ccccc2)c1=O)S(=O)(=O)c1ccccc1`: the inhibition was 33.3%. The result for `CCOC(=O)Cc1csc(NC(=O)CSc2nc(C)cc(=O)[nH]2)n1` reads 66.2% (active); that for `COc1ccc(N(C(=O)c2cccnc2)S(=O)(=O)c2ccc(OC)c(OC)c2)cc1`, -7.79%; that for `CC1CCN(CC(O)COc2ccc(C(=O)c3ccccc3)cc2)CC1` (configuration not stated), 0.839%.

Consider `CC(=O)OCC(=O)C1(O)CCC2C3CC(C)C4=CC(=O)CCC4(C)C3C(O)CC21C` (configuration not stated), for which the inhibition was -0.0615%. In the case of `N#CCSc1nc2c(c(=O)n1Cc1ccccc1)C1(CCCC1)Cc1ccccc1-2`, the inhibition is 8.15%. In the case of `O=C(Nc1ccc(-c2csc(Nc3cccc(C(F)(F)F)c3)n2)cc1)c1cccc(C(F)(F)F)c1`, the inhibition was -6.03%. In the case of `COC(=O)/C=C\C(=O)Nc1cccc([N+](=O)[O-])c1`, the inhibition was 68.2% (active). The result for `CC(=O)Oc1ccc(OC(C)=O)c2c1C1C=CC2CC1` reads -1.25%; that for `CC1=NN(/C(=N\c2nnc(C)s2)Nc2ccccc2)[C@H](c2ccc(C)cc2)S1`, -10.9%. As to `CCOc1cc2ccccc2cc1C(=O)Nc1ccccn1`, the inhibition is -0.763%. The result for `COc1ccc(-n2nc3c(c2NC(=O)c2ccc(N4C(=O)CCC4=O)cc2)CSC3)cc1` reads 57.3% (active).

Turning to `CCN(Cc1cc2cc(C)ccc2[nH]c1=O)S(=O)(=O)c1ccccc1`, the inhibition is 6.13%. The result for `O=C(O)C(=Cc1ccccc1[N+](=O)[O-])c1ccccc1` reads -1.92%. The result for `NNc1cccc(C=Cc2ccccc2)cc1=O` reads 9.21%; that for `C=CCNC(=O)C1CC=CCC1C(=O)O` (configuration not stated), -1.04%; that for `Oc1c(CN2CCCC2)cc(COCc2ccccc2)c2cccnc12`, -7.26%. The result for `O=C(Nc1ccccc1Cl)/C(Cl)=C(\Cl)S(=O)c1ccccc1` (configuration not stated) reads 136% (active); that for `C/C(=N\NC(=O)Cc1ccc(Cl)cc1)c1ccccn1`, 1.88%. As for `O=C(CNC(=O)c1ccccc1F)OCC(=O)c1c[nH]c2ccccc12`, the inhibition was 3.64%. The result for `C=CCNC(=O)C1CC2c3ccccc3C1c1ccccc12` (configuration not stated) reads 50.9% (active); that for `CNC(=O)NC(=O)C(C)N1CCN(C/C=C/c2ccccc2)CC1` (configuration not stated), -0.128%; that for `Cc1cc(C)c2c(NC(=O)C3CC3)nn(C)c2n1`, -4.52%. The result for `CCCSc1nc2sc3c(c2c(=O)n1-c1ccc(OC)cc1)CCN(C)C3` reads 0.409%. The result for `CC(=O)OC1CCC2(C)C(=CCC3C4CC(=O)N(O)C(=O)C4(C)CCC32)C1` (configuration not stated) reads 1.39%; that for `O=C(O)c1ccc(NN=CC2=C(N3CCOCC3)/C(=C/c3ccccc3)CC2)cc1`, -15.5%; that for `CC(=O)Oc1ccc(N(C(C)=O)S(=O)(=O)c2ccc3ccccc3c2)cc1Br`, 2.06%. Turning to `CC(C)(C)S(=O)(=O)N1Cc2cc(CO)cc(CCO)c2[C@H]1CCO`, the inhibition was -3.04%. The result for `COc1ccc(CCNC(=O)CSc2nc(-c3ccc(OC)c(OC)c3)ccc2C#N)cc1` reads 0.0988%.

Consider `CN(C)CCNC(=O)c1ccc(Cl)c2cc3ccccc3nc12`, for which the inhibition was 0.27%. Take `CCCCN(C(=O)CSCc1ccc(C)cc1)c1c(N)n(Cc2ccccc2)c(=O)[nH]c1=O`: the inhibition is -4.15%. The result for `CC(C)C(=O)Nc1c2c(nn1-c1ccccc1)CSC2` reads 2.65%.

On to `Cc1cccc(-n2c(=O)c3c(C)c(C)sc3n(CC(N)=O)c2=O)c1`, for which the inhibition was -1.94%. As for `O=C1CC(C(=O)O)NC(=S)N1` (configuration not stated), the inhibition was -12.1%. The result for `O=C1C=C(NS(=O)(=O)c2ccccc2)C(=O)c2ccccc21` reads -1.13%. For the molecule `N#Cc1c(NC(=O)C2CC(Cl)=CCC2C(=O)O)sc2c1CCCCC2` (configuration not stated), the inhibition is -0.566%.

`CCNC(=S)NCC`: the inhibition was 3.05%. The result for `Cc1cccc(-n2c(SCC(N)=O)nc3c(c2=O)C2(CCCCC2)Cc2ccccc2-3)c1` reads 53.5% (active); that for `O=C(O)c1ccc(S(=O)(=O)c2ccccc2)s1`, -2.02%; that for `CCN1CCC(O)(/C=C/c2ccc(C)cc2)C(C(=O)/C=C/c2ccc(C)cc2)C1` (configuration not stated), 3.59%.

Turning to `O=[N+]([O-])c1ccc(NS(=O)(=O)c2ccccc2)c(Cl)c1`, the inhibition was -7.39%. The result for `FC(F)(F)c1ccc(-c2cccc3c2C2CC3CCN2Cc2ccccc2)cc1` (configuration not stated) reads -0.156%; that for `COc1ccc(/C=C/C(=O)OCC(=O)N2CCN(S(=O)(=O)c3ccc(C)cc3C)CC2)cc1OC`, -12.4%; that for `C=CCOC(=O)N1CCC2CC1c1cc(-c3ccc(OC)cc3)ccc12` (configuration not stated), -3.1%.

These data come from PubChem BioAssay AID540336 (Broad Institute, 2011).
